# Only some compounds are listed: those with a hit (about 3.9% of all), similar ones and a draw of the others.
# SKKanGAS inh: inhibitors of SKKanGAS S. pyogenes growth in kanamycin (SK-promoter or general growth effect); BacTiter-Glo, 6 h; inhibition, % at 7.5 µM; actives 1.3% (n = 300,000); AID 1662;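 active = mean replicate score, as percent of positive control median, at least 50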;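 also: strain carries kanamycin resistance gene driven by streptokinase promoter and grows in 40 µg/ml kanamycin; loss of luminescence reflects streptokinase promoter inhibition or plain growth inhibition; 0% = median of DMSO wells and 100% = positive control at its reference dose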
# Rtt109 HAT inh: blocks Candida albicans Rtt109/Vps75 acetyltransferase activity. Q5AAJ8. purified Rtt109/Vps75, ThioGlo CoA-SH fluorescence, 4 h. inhibition, % at 34.9 µM. actives 0.16% (n = 330,000). AID 540336;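 active = inhibition of at least 50% in every replicate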
# Target sequence (Q5AAJ8 whole entry, looked up): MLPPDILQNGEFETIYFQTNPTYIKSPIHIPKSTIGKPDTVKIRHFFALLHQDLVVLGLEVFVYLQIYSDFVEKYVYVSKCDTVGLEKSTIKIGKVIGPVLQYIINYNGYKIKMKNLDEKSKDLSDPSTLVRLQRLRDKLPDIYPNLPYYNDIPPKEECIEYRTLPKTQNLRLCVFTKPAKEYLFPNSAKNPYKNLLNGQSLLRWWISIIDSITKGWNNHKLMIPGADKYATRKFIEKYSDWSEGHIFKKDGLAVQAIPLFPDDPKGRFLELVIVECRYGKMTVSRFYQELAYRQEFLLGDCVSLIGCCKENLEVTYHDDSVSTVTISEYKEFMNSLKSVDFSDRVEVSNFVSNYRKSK
# PHOSPHO1 block: blocks human PHOSPHO1 phosphatase activity; inhibition, % at 13.3 µM; actives 1.1% (n = 290,000); Q8TCT1; AID 1565; recombinant PHOSPHO1, absorbance phosphatase assay; in the data active = inhibition above about 60%
# Platelet DG rel: modulates dense granule release in human platelets. human platelet-rich plasma, SFLLRN dense granule ATP release, luminescence. inhibition, %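 (compounds screened at 7.5 µM in platelet-rich plasma)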. actives 0.22% (n = 300,000). AID 1663;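 active = mean replicate score, as percent of positive control, at or above 50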
# TPT1 inh: C. albicans TPT1 enzyme inhibition. recombinant caTPT1, FP RNA substrate dephosphorylation. inhibition, % at 5 µM. actives 0.81% (n = 300,000). AID 1962;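 active = inhibition above the mean of all tested compounds plus 3 SD, set per screening campaign, cut at about 24% in these data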;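 also: plate controls were DMSO alone for no effect and ferristatin control at 100 nM for full effect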
# WT yeast gro inh: growth inhibition of WT yeast, mitochondrial fusion screen; actives 2.1% (n = 190,000); mitochondrial fusion phenotypic screen, WT strain; AID 1362; inhibition, % at 10 µM; in the data active = inhibition above about 58%; tested in S. cerevisiae
# The depositor's hits bear a star; ? = inconclusive; . = not tested or not shown.
SMILES,SKKanGAS inh,Rtt109 HAT inh,PHOSPHO1 block,Platelet DG rel,TPT1 inh,WT yeast gro inh
Fc1ccc(NC(=S)Nc2ccc(F)c(Cl)c2)cc1Cl,64*,-5,95*,0,-4,-9
CC1CCN(c2nc(-c3ccccc3)cc(C(F)(F)F)n2)CC1,?,-2,42,9,0,12
COC(=O)c1ccc(CSc2ccc3nnc(-c4ccc(F)cc4)n3n2)o1,.,4,-5,-3,-2,-6
Cn1c(SCC(=O)NC2(C#N)CCCCC2)nnc1-c1cccnc1,54*,3,41,-1,-1,.
O=C(c1cnccn1)N1CCc2c([nH]c3ccccc23)C1c1cccc(Cl)c1 (centres undefined),25,.,14,4,-1,61*
COc1cc(O)c(CC=C(C)C)c(O)c1C(=O)CCc1ccc(O)cc1,98*,1,-19,3,-2,.
O=C(Nc1cccc(O)c1)c1cc(-c2ccc3c(c2)OCO3)on1,16,-5,14,95*,4,.
C=CCCC(=O)NC1CCCc2c1cnn2-c1ccccc1F (centres undefined),5,-4,.,-4,-5,.
COc1ccc(CCNC(=O)COC(=O)CSc2ccc([N+](=O)[O-])cc2)cc1OC,.,1,.,.,.,.
Nc1cc(C(=O)O)ccc1Sc1ccccc1C(=O)O,-2,4,63*,6,-4,-17
CCOc1ccccc1CN1CCN(CCCc2ccccc2)CC1CCO (centres undefined),6,-8,24,-1,1,.
CC1CN(/C=C/C=O)C(C)CC1OC(=O)c1ccccc1 (centres undefined),2,-1,16,2,3,.
O=c1cc(N2CCCCC2)c(-c2ccccc2)nn1Cc1ccccc1,.,-6,20,3,2,76*
CC1=NN(C(N)=S)C(=O)C1N=Nc1c(Cl)cc([N+](=O)[O-])cc1Cl (centres undefined),50*,5,-3,-2,-1,.
O=c1cc(-c2ccccc2Cl)oc2c([N+](=O)[O-])c(O)cc(O)c12,26,1,-1,-1,-3,24
O=C(N/N=C/C(Br)=C/c1ccccc1)NC1CCCCC1,18,8,30,0,-3,90*
CCN(CC)S(=O)(=O)c1cc(NC(=O)c2ccc3c(c2)NC(=O)C(C)S3)ccc1C (centres undefined),.,6,.,.,.,.
COc1ccccc1N(CC(=O)NCCN1CCOCC1)S(=O)(=O)c1ccccc1,-3,7,36,-3,-2,.
CCOC(=O)C1=C(Nc2ccccc2)CC(C)(O)C(C(=O)OCC)C1c1ccc(Cl)cc1 (centres undefined),.,-6,-7,.,0,71*
O=S(=O)(c1ccc2nc(-c3ccco3)c(-c3ccco3)nc2c1)N1CCOCC1,-4,1,65*,-2,4,5
Cn1c(/C=C/N2CCOCC2)c(C(=O)c2ccc(Br)cc2)c(=O)n(C)c1=O,4,18,-17,1,1,77*
O=c1c2c(nc3c(-c4ccccc4)c[nH]n13)CCC2,16,.,45,0,2,26
O=S(=O)(Nc1cccc(-c2nc3cccnc3s2)c1)c1ccc2c(c1)OCCO2,24,2,-18,2,-1,68*
CCOCCCNC(=O)/C(C#N)=C/c1ccc([N+](=O)[O-])o1,4,7,17,10,0,91*
CC1=NN(/C(=N\c2nnc(C)s2)Nc2ccc(C(C)(C)C)cc2)[C@H](c2ccc(C)cc2)S1,58*,5,-23,-1,-1,80*
SMILES,SKKanGAS inh,Rtt109 HAT inh,PHOSPHO1 block,Platelet DG rel,TPT1 inh,WT yeast gro inh
O=C(N/N=C/c1c[nH]c2ccccc12)c1cc(-c2ccc(-c3ccccc3)cc2)n[nH]1,92*,-4,41,-4,1,-4
O=C(Nc1ccc(O)cc1)c1ccc(NC(=O)C2CCCO2)cc1 (centres undefined),-1,-1,66*,-2,.,.
O=C(O)c1ccc(Cn2cc(C(F)(F)F)ccc2=O)cc1,2,-22,11,3,1,-2
CN(C)CCCNc1ncnc2oc(-c3ccccc3)c(-c3ccccc3)c12,2,3,33,4,-2,.
COc1ccccc1C(=O)Nc1nnc(S(=O)(=O)N2CCN(c3ccc(F)cc3)CC2)s1,54*,-2,28,-53,0,.
CC(=O)c1ccc(-c2nc3c4ccccc4ccn3c2C(C)=O)o1,1,-5,43,51*,2,6
CCN(CC(=O)Nc1ccc(NC(C)=O)cc1)C(=O)c1cc(S(=O)(=O)N2CCCCCC2)ccc1OC,-3,1,.,7,-1,.
Cc1ccc(NC(=O)Cn2nnc(C(=O)NCc3cccs3)c2N)cc1F,-4,3,45,-1,2,.
CN1CCN(c2nc(-c3cccnc3)nc3ccccc23)CC1,-2,-12,23,-3,2,94*
COc1ccc(Nc2nc(-c3cccs3)cs2)c(OC)c1,9,-3,80*,6,1,32
N#C/C(=C\N1CCOCC1)c1ccccc1,3,0,37,-1,-1,-9
Cc1cccc(NC2=Nc3ccccc3N3C2=Nc2c(c(C)nn2-c2ccccc2)C3c2ccc(O)c(O)c2)c1 (centres undefined),99*,1,-4,-3,18,19
Cc1cc(C)c(C(=O)CSc2n[nH]c(-c3ccncc3)n2)c(C)c1,-6,-17,18,9,-2,7
c1ccc(CSc2nnc(-c3ccccc3)c(-c3ccccc3)n2)cc1,2,-9,.,-6,4,.
O=c1c2ccccc2cnn1-c1nc2ccccc2[nH]1,58*,-26,24,74*,.,86*
Cc1cccc(Cc2cnc(NC(=O)c3ccc(C)o3)s2)c1,77*,3,23,1,-4,1
COc1ccc(C(=O)/C=C/Nc2cccc(O)c2)cc1,0,6,57,55*,-6,3
Cc1cc(C)c(OCC(=O)OC(C)C(=O)NC2CC2)c(C)c1 (centres undefined),-2,-2,29,-5,2,.
COc1ccc(/C=C/C(=O)Nc2ccc(OC)nc2)cc1,-10,.,-5,-5,-1,11
Nc1ccc(S(=O)(=O)NNC(=O)C(=O)NNc2ccccc2)cc1,0,17,-7,10,-4,49
CCn1cc(S(=O)(=O)Nc2cc(C(=O)OC)ccc2C)cn1,1,-7,48,-9,-1,.
Cc1ccc(-n2c(-c3cccc(C)c3)n[nH]c2=S)cc1,-2,33,102*,2,-1,3
Cc1ccc(Cn2c(Cc3ccccc3)nc3ccccc32)cc1,69*,1,23,9,4,71*
